The assay is described as follows: growth inhibition of WT strain, primary screen, mitochondrial fusion inhibitor project, WT and mutant strains, chemical genetic (AID 1362). The note with it: mitochondrial fusion phenotypic screen, at 10 µM.
The mark [1] stands for this setting: WT strain, growth inhibition, stronger effect = higher value.

Among all 190,000 compounds or so, about 4,000 (2.1%) were called active. The sample holds actives, similar compounds and a random draw of the others, so the mix is not that of the screen. No stated cut-off is given here; in the data, active means inhibition above about 58%; inactive means the rest, inconclusive results apart; tested in S. cerevisiae.

For the molecule `Cc1ccc(-c2csc(NC(=O)c3cnccn3)n2)cc1C`, the inhibition is -10.3% (inactive) under setting [1] and 14.6% (mutant strain inhibition).

As for `CCOC(=O)C1CCN(c2ncnc3c2c(-c2ccccc2)cn3-c2ccc(C)cc2)CC1`, the inhibition reads like this: under setting [1], 14.7% (inactive); (mutant strain inhibition) 15.5%.

As to `COc1ccccc1N1CCN(CC(=O)NCCc2ccc(S(N)(=O)=O)cc2)CC1`, the inhibition under setting [1] was -0.9% (inactive) and the inhibition (mutant strain inhibition) is 3.52%.

For `O=C(COC(=O)CNS(=O)(=O)c1ccccc1)NC12CC3CC(CC(C3)C1)C2`, the inhibition under setting [1] is 4.93% (inactive) and the inhibition (mutant strain inhibition) was -2.93%.

With `CCOc1ccc(NC(=O)CCC(=O)N/N=C/c2ccc([N+](=O)[O-])s2)cc1`, the inhibition by setting is: under setting [1], 60.3% (active); (mutant strain inhibition) 17.2%.

On to `O=C(COC(=O)Cc1ccc(Br)cc1)Nc1c(F)c(F)c(F)c(F)c1F`, for which the inhibition reads like this: under setting [1], 19.9% (inactive); (mutant strain inhibition) 7.41%.

Turning to `Cn1nnnc1NCc1ccc(Cl)c(Cl)c1`, the inhibition runs as follows: under setting [1], -2% (inactive); (mutant strain inhibition) 14.5%.

`O=C(COc1ccc(Cl)cc1)N1CCN(S(=O)(=O)c2ccc(Cl)cc2)CC1`: the inhibition is -16.2% (inactive) under setting [1] and -6.77% (mutant strain inhibition).

`CCOC(=O)N1CCN(C(=S)Nc2ccc(C)cc2C)CC1`: the inhibition runs as follows: under setting [1], 7.78% (inactive); (mutant strain inhibition) 3.64%.

As for `Cc1ccc(COc2ccc(/C=N/NC(=O)CN3CCCCC3)cc2)cc1`, the inhibition runs as follows: under setting [1], 0.04% (inactive); (mutant strain inhibition) -4.75%.

For `O=C1COc2ccc(C(=O)COC(=O)C3CC(O)CN3S(=O)(=O)c3ccc(Cl)cc3)cc2N1` (stereo not given), the inhibition is 7.83% (inactive) under setting [1] and 0.3% (mutant strain inhibition).

With `COc1ccc(NC(=O)Nc2ccc3nsnc3c2)cc1`, the inhibition is, setting by setting: under setting [1], 23.1% (inactive); (mutant strain inhibition) -36.8%.

Regarding `Cc1cccc2cc3c(N)c(C(=O)N4CCCc5ccccc54)sc3nc12`, the inhibition is 62.1% (active) under setting [1] and 57.1% (mutant strain inhibition).

As to `Cc1ccccc1NC(=O)CNc1ccccc1N1CCCCC1`, the inhibition is 67.2% (active) under setting [1] and 13.6% (mutant strain inhibition).

As for `Oc1c(CN2CCN(c3ccc(F)cc3)CC2)cc(Cl)c2cccnc12`, the inhibition was -1.47% (inactive) under setting [1] and -25% (mutant strain inhibition).

On to `CCc1ccc(NC(=O)CSc2nnc(-c3cnccn3)n2Cc2ccco2)cc1`, for which the inhibition under setting [1] is 6.65% (inactive) and the inhibition (mutant strain inhibition) came to 10.6%.

For `CC(CO)NCC12CC3CC(CC(C3)C1)C2` (stereo not given), the inhibition under setting [1] is -17.6% (inactive) and the inhibition (mutant strain inhibition) was determined as -8.59%.

Consider `c1ccc(CN2CCC(N=C3NN=C(c4ccc5c(c4)OCCO5)CS3)CC2)cc1`, for which the inhibition was 10.8% (inactive) under setting [1] and 33% (mutant strain inhibition).

As for `Cc1ccc(C2=Nc3c(ccc4ccccc34)C(c3ccncc3)=NN2)cc1`, the inhibition by setting is: under setting [1], 67.9% (active); (mutant strain inhibition) 45.6%.

With `CC1(C)C2CCC1(C)C(OC(=O)c1ccc(O)cc1)C2` (stereo not given), the inhibition by setting is: under setting [1], 94.2% (active); (mutant strain inhibition) 81.9%.

As to `O=Cc1cn(Cc2ccccc2)nc1-c1cccnc1`, the inhibition under setting [1] was -22.6% (inactive) and the inhibition (mutant strain inhibition) is 3.85%.

For the molecule `COC(=O)C1=C(C)N(C(C)c2ccccc2)C(=O)/C1=C\c1ccco1` (stereo not given), the inhibition reads like this: under setting [1], 58.3% (active); (mutant strain inhibition) -4.58%.

For the molecule `CCCn1c(C(O)c2ccc(OCC)cc2)nc2ccccc21` (stereo not given), the inhibition by setting is: under setting [1], 16.9% (inactive); (mutant strain inhibition) 18.6%.

For the molecule `CC1=CC=CC2=N/C(=N\S(=O)(=O)c3ccc(F)cc3F)c3ccccc3CN12`, the inhibition runs as follows: under setting [1], 7.93% (inactive); (mutant strain inhibition) -4.27%.

For the molecule `Cc1cnc(C(=O)OCC(=O)NCCCc2ccccc2)cn1`, the inhibition is 14.9% (inactive) under setting [1] and 3.19% (mutant strain inhibition).

Turning to `OC(COc1ccc2ccccc2c1)Cn1cncn1` (stereo not given), the inhibition under setting [1] was 4.91% (inactive) and the inhibition (mutant strain inhibition) was found to be -2.41%.

With `CCCCCC(O)c1cccc(OCc2ccc3ccccc3n2)c1` (stereo not given), the inhibition under setting [1] was 77.5% (active) and the inhibition (mutant strain inhibition) is 12.2%.

As for `CCOC(=O)N1CCN(S(=O)(=O)c2cc(Br)cc3c2N(C(=O)C2CC2)CC3)CC1`, the inhibition is -4.28% (inactive) under setting [1] and 4.16% (mutant strain inhibition).

As to `Cc1nc2ccccc2nc(C)c1=NOCc1ccc(Cl)cc1Cl`, the inhibition reads like this: under setting [1], 67.9% (active); (mutant strain inhibition) 2.92%.

Take `Cc1cc(C)c(C#N)c(SCC(=O)Nc2ccccc2)n1`: the inhibition is 9.11% (inactive) under setting [1] and -9.66% (mutant strain inhibition).

As to `S=c1nc(C23CC4CC(CC(C4)C2)C3)nc2sccn12`, the inhibition runs as follows: under setting [1], 23.5% (inactive); (mutant strain inhibition) 16.9%.

Turning to `COc1cccc(-c2cc3nc4c(c(N5CCC6(CC5)OCCO6)n3n2)CCCC4)c1`, the inhibition is, setting by setting: under setting [1], 69.6% (active); (mutant strain inhibition) 33.9%.

Regarding `CS(=O)(=O)N(Cc1ccccc1Cl)c1ccc(C(=O)NCc2cccnc2)cc1`, the inhibition by setting is: under setting [1], 1.43% (inactive); (mutant strain inhibition) 5.31%.

Consider `S=C(c1ccc(-c2ccccc2)o1)N1CCCCC1`, for which the inhibition is, setting by setting: under setting [1], 43.1% (inactive); (mutant strain inhibition) 35.3%.

With `O=C(COc1ccc(Cl)cc1)N1CCN(c2cccc(C(F)(F)F)c2)CC1`, the inhibition is, setting by setting: under setting [1], 59.2% (active); (mutant strain inhibition) 27.3%.

In the case of `CN(C)c1ccnc2sc(C(=O)c3ccccc3)c(N)c12`, the inhibition under setting [1] was 38.8% (inactive) and the inhibition (mutant strain inhibition) came out at 22.2%.

On to `COc1ccc(Cl)cc1NC(=O)CN(C)Cc1ccc(OC)c(OC)c1`, for which the inhibition by setting is: under setting [1], 13.3% (inactive); (mutant strain inhibition) 10.6%.

Consider `CCOC(=O)c1c(CN(C)C)n(-c2ccccc2)c2cc(Br)c(O)cc12`, for which the inhibition is, setting by setting: under setting [1], 9.54% (inactive); (mutant strain inhibition) 7.76%.

Regarding `O=C(CCN1C(=O)c2ccccc2C1=O)Nc1ccncc1`, the inhibition reads like this: under setting [1], 2.36% (inactive); (mutant strain inhibition) -2.76%.

For `CC1=CC2=NC(=O)CC(C)(C(=O)N(CC(=O)NC(C)(C)C)Cc3ccccc3)N2C=C1` (stereo not given), the inhibition was -18.1% (inactive) under setting [1] and -9.57% (mutant strain inhibition).

On to `COC(=O)C1=C(C)N(c2ccc(C)cc2)/C(=C/c2ccc(O)cc2)C1=O`, for which the inhibition reads like this: under setting [1], 5.84% (inactive); (mutant strain inhibition) 0.5%.

With `O=C1c2ccccc2S(=O)(=O)N1CC(O)Cn1c2ccccc2c2ccccc21` (stereo not given), the inhibition runs as follows: under setting [1], 84.5% (active); (mutant strain inhibition) 45.8%.

On to `CC(c1ccco1)N(C(=O)COc1ccccc1[N+](=O)[O-])c1ccccn1` (stereo not given), for which the inhibition was 70.6% (active) under setting [1] and 2.58% (mutant strain inhibition).

Consider `CC(C)Cn1c(CN(Cc2ccccc2)Cc2ccccc2)nc2c1c(=O)n(C)c(=O)n2C`, for which the inhibition reads like this: under setting [1], 85.5% (active); (mutant strain inhibition) 23.3%.

In the case of `Cc1cccc(NC(=S)NCCN(C2CCCCC2)C2CCCC2)c1`, the inhibition reads like this: under setting [1], 6.36% (inactive); (mutant strain inhibition) -17.7%.

Regarding `COc1cc(NC(=O)c2cccnc2SC)cc(OC)c1`, the inhibition was -8.4% (inactive) under setting [1] and -8.46% (mutant strain inhibition).

With `COc1ccc(/C=N/NC(=O)CNC(=O)c2ccc(S(=O)(=O)N3CCCC3)cc2)c(OC)c1`, the inhibition under setting [1] is 7.02% (inactive) and the inhibition (mutant strain inhibition) came to 8.18%.

Regarding `COCC(C)NCc1cc(Br)ccc1OC` (stereo not given), the inhibition is 7.52% (inactive) under setting [1] and 7.1% (mutant strain inhibition).

`Cc1noc(C)c1COc1ccc2ccc(=O)oc2c1`: the inhibition by setting is: under setting [1], 7.56% (inactive); (mutant strain inhibition) -14.3%.

`Cn1cccc1C(C#N)c1ccccc1C#N` (stereo not given): the inhibition runs as follows: under setting [1], -2.23% (inactive); (mutant strain inhibition) -5.92%.

Regarding `CC1=NNC(=O)C1CCC(=O)N/N=C\c1ccc(Cl)c(Cl)c1` (stereo not given), the inhibition reads like this: under setting [1], -6.04% (inactive); (mutant strain inhibition) 2.78%.

As to `Clc1ccc(CSc2nnc(/C=C/c3ccccc3)o2)c(Cl)c1`, the inhibition is, setting by setting: under setting [1], 38% (inactive); (mutant strain inhibition) 26.7%.

In the case of `CC(Sc1nncn1C)C(=O)Nc1cc(C(F)(F)F)ccc1N1CCOCC1` (stereo not given), the inhibition is -29% (inactive) under setting [1] and -7.18% (mutant strain inhibition).

As to `CCc1ccc(Oc2nc([N+](=O)[O-])nn2C)cc1`, the inhibition by setting is: under setting [1], 3.07% (inactive); (mutant strain inhibition) 19%.

With `COCC(C)NC(=O)CSc1nc2nn(-c3ccccc3)c(=O)c-2c2n1CCCCC2` (stereo not given), the inhibition under setting [1] is 0.91% (inactive) and the inhibition (mutant strain inhibition) stood at -15.1%.

The record behind these values is PubChem BioAssay AID1362 (SRMLSC, 2008).
